PubChem BioAssay AID504451 (NMMLSC, 2011)
Out of some 2,000 compounds screened, about 80 (4%) were called active. This is one part of a sample in which actives are shown more often than they occur. A number with no mark means an inactive call.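 Rule for the calls: active = aptamer displacement above 40%, near three times the noise of non-fluorescent compounds, on plates passing quality checks; inactive = the rest.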

Molecular target: Beta-adrenergic receptor kinase 1 (Homo sapiens) (UniProt P25098)
Test: RNA aptamer-GRK2 binding blockers – biochemical, cherry pick 1, bead flow cytometry, confirmation (AID 504451);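 note: negative values mostly reflect intrinsic compound fluorescence rather than true enhancement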
Conditions: bead-bound GRK2, FAM-aptamer displacement, at 10 µM, active compounds read high

Beta-adrenergic receptor kinase 1 (Homo sapiens), sequence (P25098 whole entry, looked up): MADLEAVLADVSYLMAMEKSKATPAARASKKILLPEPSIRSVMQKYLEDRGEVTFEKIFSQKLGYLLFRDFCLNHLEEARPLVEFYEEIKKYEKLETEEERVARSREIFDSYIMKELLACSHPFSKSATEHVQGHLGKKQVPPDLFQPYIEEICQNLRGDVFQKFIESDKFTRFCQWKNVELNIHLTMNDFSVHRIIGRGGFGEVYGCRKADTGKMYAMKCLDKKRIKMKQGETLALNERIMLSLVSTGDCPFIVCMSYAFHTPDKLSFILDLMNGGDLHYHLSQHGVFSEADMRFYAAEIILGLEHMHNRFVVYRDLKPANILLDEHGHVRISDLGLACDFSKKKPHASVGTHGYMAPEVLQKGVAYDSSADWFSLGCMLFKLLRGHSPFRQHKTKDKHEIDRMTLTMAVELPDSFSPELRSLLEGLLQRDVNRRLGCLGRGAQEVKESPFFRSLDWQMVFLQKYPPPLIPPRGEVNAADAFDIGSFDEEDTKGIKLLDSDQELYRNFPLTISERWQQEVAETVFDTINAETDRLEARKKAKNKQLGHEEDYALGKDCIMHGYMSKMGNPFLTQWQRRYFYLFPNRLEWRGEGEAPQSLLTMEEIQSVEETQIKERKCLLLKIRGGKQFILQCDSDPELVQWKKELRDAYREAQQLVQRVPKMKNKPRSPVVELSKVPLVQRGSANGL

SMILES | aptamer displacement
COc1ccc(N2C(=O)/C(=C/c3ccco3)C(=O)NC2=S)cc1 | 86.6% (active)
Cc1c(C(=O)O)cccc1-n1c(C)cc(/C=C2\C(=O)NC(=O)N(c3ccc4c(c3)OCO4)C2=O)c1C | 37.1%
O=C1NC(=O)N(Cc2ccco2)C(=O)/C1=C\c1cccn1CCOc1ccccc1 | 0.73%
